Source: PubChem BioAssay
Activity calls are given as the source filed them. Unless noted, the rule behind the calls is not given here.

Key:
[1] = P. berghei load reduction in hepatocytes – cell-based, HepG2, luciferase luminescence, HepG2 viability, primary screen (AID 624349; in the data active = parasite load remaining mostly below about 12%, no sharp cut-off; inactive = mostly above about 10%;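 note: 100% = mean of DMSO negative control wells on the same plate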); settings: P. berghei liver stage in HepG2, luciferase luminescence, concentration not given here; parasite load remaining: stronger effect = lower value; viability: measured here: HepG2 viability without parasites
[2] = system: Aerobactin synthetase IucA (Klebsiella pneumoniae); assay: inhibition of K. pneumoniae IucA enzyme – biochemical, Tocris library, absorbance (AID 1345561); settings: purified IucA enzyme assay, absorbance (OD) read-out; stronger effect = lower value;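 tested at 8 µM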;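 note: 100% = enzyme without compound and 0% = no enzyme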
[3] = viability loss with induced miR-34 in A549 – imaging, A549 dox-inducible miR-34, nuclei and caspase counts, primary screen (AID 1347080;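 active = compounds whose cell count with miR-34 switched on is under 0.7 times the count with it off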); settings: A549 miR-34 inducible, Hoechst nuclei count, 48 h
[4] = galactose survival enhancers in mitochondrial complex I cybrids – cell-based, galactose medium, ATP luminescence, primary screen (AID 1645843;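 active = z-score of at least 1.8 in each of two replicates, scored against plate mean and spread of sample wells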;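 note: positive z means more ATP and so rescue of galactose-driven cybrid death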); settings: complex I mutant cybrid cells, 72 h, stronger effect = higher value
[5] = growth inhibition, single agent or in combination, cell-based, chromothripsis tumors, cisplatin or BGB combos (AID 1671449; in the data active = inhibition above about 80%;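 note: cells exposed for 96 hours; 0% = vehicle DMSO and 100% = killing by high DMSO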); settings: LFS_MB_P medulloblastoma cells
[6] = growth inhibition, single agent and combos, cell-based, chromothripsis tumors, cisplatin or BGB combos (AID 1671450; in the data active = inhibition above about 80%;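 note: cells exposed to compound for four days; 0% = vehicle DMSO and 100% = cell killing by high DMSO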); settings: HDN33 neuroblastoma cells, stronger effect = higher value
[7] = growth inhibition, single agents and combos, ICB984, cell-based, cisplatin or BGB combos, synergistic combos for chromothripsis tumors (AID 1671451); settings: ICB984 medulloblastoma cells, drug combinations, stronger effect = higher value;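 note: cells exposed for 96 hours before readout; 0% = vehicle DMSO and 100% = killing by high DMSO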
[8] = growth inhibition, single agents and combos, HTB85, cell-based, BGB or cisplatin IC20 combos, synergistic combos for chromothripsis tumors (AID 1671453; in the data active = inhibition above about 80%;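 note: cells exposed for 96 hours before readout; 0% = vehicle DMSO and 100% = high DMSO killing control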); settings: HTB85 osteosarcoma cells, drug combinations, stronger effect = higher value
[9] = stronger effect = lower value, cell number ratio, induced over uninduced
[10] = measured here: relative caspase fold change +Dox/-Dox
[11] = measured here: total cells with miR-34 induction, stronger effect = lower value
[12] = measured here: total cells without miR-34 induction

O=c1cc(N2CCNCC2)oc2c(-c3ccccc3)cccc12
parasite load remaining [1]: 25.4% (inactive) | viability [1]: 90.4% | remaining activity [2]: 83.1% (inactive) | fold change [3, 9]: 0.968 (inactive) | fold change [3, 10]: 1.21 | cell count [3, 11]: 7780 | cell count [3, 12]: 8040 | z-score [4]: 1.52 (inactive)

CC(C)[C@H](CO)Nc1nc(Nc2cc(N)cc(Cl)c2)c2ncn(C(C)C)c2n1
parasite load remaining [1]: 38.5% (inactive) | viability [1]: 101% | remaining activity [2]: 103% (inactive) | fold change [3, 9]: 1.06 (inactive) | fold change [3, 10]: 1.14 | cell count [3, 11]: 1230 | cell count [3, 12]: 1160 | z-score [4]: -0.555 (inactive)

Cc1c(CC(C)(C)C(=O)O)n(Cc2ccc(Cl)cc2)c2ccc(F)cc12
remaining activity [2]: 112% (inactive) | fold change [3, 9]: 0.952 (inactive) | fold change [3, 10]: 0.72 | cell count [3, 11]: 8220 | cell count [3, 12]: 8630 | z-score [4]: 0.1 (inactive)

N[C@@H](Cc1cc(-c2ccc(Cl)cc2Cl)cc(CP(=O)(O)O)c1O)C(=O)O
remaining activity [2]: 115% (inactive) | fold change [3, 9]: 0.913 (inactive) | fold change [3, 10]: 0.553 | cell count [3, 11]: 8540 | cell count [3, 12]: 9350 | z-score [4]: 0.635 (inactive)

COc1[nH]c2ccc(F)cc2c1C(=O)OCC1CCN(CCNS(C)(=O)=O)CC1
remaining activity [2]: 110% (inactive) | fold change [3, 9]: 0.927 (inactive) | fold change [3, 10]: 0.654 | cell count [3, 11]: 8220 | cell count [3, 12]: 8880 | z-score [4]: -0.185 (inactive)

Nc1ccc(-c2cccc3c(=O)cc(N4CCOCC4)oc23)cc1
parasite load remaining [1]: 43.6% (inactive) | viability [1]: 83.4% | remaining activity [2]: 104% (inactive) | fold change [3, 9]: 0.901 (inactive) | fold change [3, 10]: 1.45 | cell count [3, 11]: 3870 | cell count [3, 12]: 4300 | z-score [4]: 4.44 (active)

O=C(OCCN1CCCCC1)c1c[nH]c2ccccc12
remaining activity [2]: 82.2% (inactive) | fold change [3, 9]: 0.911 (inactive) | fold change [3, 10]: 0.811 | cell count [3, 11]: 9250 | cell count [3, 12]: 10200 | z-score [4]: 0.69 (inactive)

O=c1[nH]cnc2ccccc12
remaining activity [2]: 102% (inactive) | fold change [3, 9]: 0.942 (inactive) | fold change [3, 10]: 1.88 | cell count [3, 11]: 8900 | cell count [3, 12]: 9450 | z-score [4]: -0.085 (inactive) | inhibition ([5]; at 0.5 µM, stronger effect = higher value): -17.1% (inactive) | inhibition ([5]; measured here: combination with BGB IC20, at 0.005 µM): -35.2% | inhibition ([5]; measured here: combination with BGB IC40, at 0.005 µM): -30.5% | inhibition ([5]; measured here: combination with BGB IC40, at 0.05 µM): -20.2% | inhibition ([5]; measured here: combination with cisplatin, at 0.5 µM, stronger effect = higher value): -41% | inhibition ([5]; measured here: combination with cisplatin, at 5 µM, stronger effect = higher value): -52.6% | inhibition ([6]; BGB combo, at 5 µM): -24.4% | inhibition ([6]; at 0.5 µM): -4.24% (inactive) | inhibition ([6]; cisplatin combo, at 5 µM): 7.34% | inhibition ([6]; measured here: with BGB IC20 combination, at 0.5 µM): 2.06% | inhibition ([6]; measured here: with cisplatin IC20 combination, at 0.5 µM): -23.5% | inhibition ([6]; single agent, at 5 µM): 3.32% | inhibition ([7]; BGB IC20 combo, at 0.005 µM): -9.29% | inhibition ([7]; BGB IC40 combo, at 0.005 µM): -31.8% | inhibition ([7]; BGB IC40 combo, at 0.05 µM): -19.2% | inhibition ([7]; at 0.5 µM): -16.4% (inactive) | inhibition ([7]; cisplatin combo, at 0.05 µM): -23.5% | inhibition ([7]; cisplatin combo, at 0.5 µM): -12.5% | inhibition ([7]; cisplatin combo, at 5 µM): -22.5% | inhibition ([7]; measured here: 5 uM single agent, at 5 µM): -4.22% | inhibition ([8]; at 0.5 µM): -3.81% (inactive) | inhibition ([8]; measured here: with BGB IC20, at 0.5 µM): -2.72% | inhibition ([8]; measured here: with BGB IC20, at 5 µM): 7.21% | inhibition ([8]; measured here: with cisplatin IC20, at 0.5 µM): 2.1% | inhibition ([8]; measured here: with cisplatin IC20, at 5 µM): -54.4% | inhibition ([8]; single agent, at 5 µM): -7.3%
